Assay results published in PubChem BioAssay AID454 (Sanford-Burnham Center for Chemical Genomics, 2006).
Out of some 10,000 compounds screened, about 25 (0.2%) were called active.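 The calls were made as follows: active = compound among top-ranked inhibitors of TNF-induced VCAM-1 adhesion protein staining, with the hit upheld by image or statistical review; inactive = the rest, including hits rejected on review.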 Shown is part of a subset that was picked to be rich in actives.

Assay: suppression of endothelial VCAM-1 upregulation – cell-based, plate reader, pooled HUVEC, TNFa stimulus (AID 454)
Conditions: HUVEC TNFa-induced VCAM-1 surface immunofluorescence; stronger effect = higher value,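 compound tested at 5 µM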

Row | SMILES | inhibition
1 | O=c1nc(N2CCCC2)nc(Nc2ccccc2)[nH]1 | inactive
2 | Cc1cccc(NC(=O)c2cc(NC(=O)c3ccco3)ccc2N2CCCCC2)c1 | inactive
3 | CCOc1ccccc1NC(=O)CCSc1nc2n[nH]c(C)c2c(=N)n1-c1ccccc1Cl | inactive
4 | COc1ccc(C(=O)N2CCN(c3nc4cc(C)ccc4cc3C#N)CC2)c(OC)c1 | inactive
5 | Cc1ccc(S(=O)(=O)N2CCCC2C(=O)n2nc(C)cc2C)cc1 (stereo not given) | inactive
6 | CCOC(=O)CSc1nc2cccnc2n1-c1ccc(F)cc1 | inactive
7 | Cn1c(=O)cc(OCCCC(=O)N2CCCCC2)c2ccccc21 | 101% (active)
8 | Cc1ccccc1Nc1nc(N)nc(CSCc2c(C)noc2C)n1 | inactive
9 | Cc1nnc(SCC(=O)NCc2ccccc2)s1 | inactive
10 | Cn1nc(-c2ccc(N3CCCCC3)c(NC(=O)c3ccco3)c2)c2ccccc2c1=O | 83.4% (active)
11 | C=C(Cl)COc1ccc2c(C)cc(=O)oc2c1 | inactive
12 | CC(Oc1ccc(Cl)cc1Cl)c1nc(-c2ccc(NC(=O)c3cccnc3)cc2)no1 (stereo not given) | 72% (active)
13 | Cc1ccc2nc(NC(=O)Cn3cc4c(n3)CCCCC4)sc2c1 | inactive
14 | CCC1CCCCN1S(=O)(=O)c1ccc(C(=O)Nc2nnc(-c3ccccc3Cl)o2)cc1 (stereo not given) | inactive
15 | O=C(CN(c1ccc(F)cc1)S(=O)(=O)c1ccc2c(c1)OCCO2)Nc1cccnc1 | inactive
16 | COc1ccc(N2CCN(c3ncnc4c3cnn4-c3ccc(C)cc3C)CC2)cc1 | inactive
17 | O=C(Nc1nc2c(s1)CCc1ccccc1-2)c1cccs1 | inactive
18 | Cn1c(-c2ccccc2)cc(=O)c2ccccc21 | inactive
19 | CC(=O)NC(CCS(C)(=O)=O)C(=O)Nc1cccc2ccccc12 (stereo not given) | inactive
20 | CCc1ccc2[nH]c(=O)c(C(c3nnnn3CC3CCCO3)N3CCN4CCCC4C3)cc2c1 (stereo not given) | inactive
21 | CC(=O)[C@H]1CC[C@H]2[C@@H]3CCC4=CC(=O)CC[C@]4(C)[C@H]3CC[C@]12C | 96.7% (active)
22 | O=C1c2ccccc2C(Nc2ccc(-c3nc4ccccc4[nH]3)cc2)N1Cc1ccco1 (stereo not given) | inactive
23 | Cn1c(=O)c2c(nc(SCC(=O)NCc3ccc4c(c3)OCO4)n2Cc2ccccc2)n(C)c1=O | inactive
24 | O=C1c2ccccc2C(Nc2ccc3nc(-c4cccnc4)[nH]c3c2)N1Cc1ccco1 (stereo not given) | 79.2% (active)
25 | CCCCC(=O)NCCNc1nc2c(c(=O)n(C)c(=O)n2C)n1Cc1ccccc1 | inactive
26 | O=C(O)c1[nH]c2ccc(Cl)cc2c1CC(=O)N1CCN(C(=O)c2ccco2)CC1 | inactive
27 | CCOc1ccc2[nH]c(=O)c(C(c3nnnn3CC3CCCO3)N3CCc4ccccc4C3)cc2c1 (stereo not given) | inactive

Row | SMILES | inhibition
28 | O=C(Cn1cc2c(n1)CCCCC2)N1CCc2ccccc21 | inactive
29 | Cc1cc(O)c(C2(C(F)(F)F)NCCNC2=O)cc1C (stereo not given) | inactive
30 | CCOC(=O)c1ccccc1NC(=O)c1ccc2c(=O)n3c(nc2c1)CCCCC3 | inactive
31 | Cc1cc2oc(=O)cc(CN3CCCCC3)c2cc1C(C)C | inactive
32 | Cc1nc2sc3c(c2c(=O)o1)CCC3 | inactive
33 | Cc1nnc(SCCn2c(N3CC(C)CC(C)C3)nc3c2c(=O)n(C)c(=O)n3C)s1 (stereo not given) | inactive
34 | CCc1nc(C)c(C#N)c2cc(OC)c(OC)cc12 | inactive
35 | S=c1[nH]nc(-c2ccco2)n1-c1cccc2ccccc12 | inactive
36 | CCOc1ccc(NC(=O)CN2CCN(CC(=O)c3ccc(OCC)cc3)CC2)cc1 | inactive
37 | Cc1nn(-c2ccc(F)cc2)c2c1cc(C#N)c1nc3ccccc3n12 | inactive
38 | CCC(C)(C(=O)NC1CCCCC1)N(Cc1ccco1)C(=O)c1cnccn1 (stereo not given) | inactive
39 | O=C(CN(c1ccc(F)cc1)S(=O)(=O)c1ccc2c(c1)OCCO2)Nc1ccc2c(c1)OCO2 | inactive
40 | COc1cccc(-c2nc(CS(=O)(=O)CC(=O)N3CCN(c4ccccn4)CC3)c(C)o2)c1 | inactive
41 | COc1cc(C2N=C(c3ccccc3)NO2)cc(Br)c1O (stereo not given) | inactive
42 | CCCCn1nnnc1SCC(=O)N1CCN(C(=O)c2ccco2)CC1 | inactive
43 | COCCCNC(=O)CCn1c(=O)c2ccccc2n(CC(=O)Nc2ccc(C)cc2C)c1=O | inactive
44 | CC1CCN(C(=O)CN2C(=O)C(C)(C)Oc3ccc(C(=O)NC4CCCC4)cc32)CC1 | inactive
45 | Cc1cc(C)nc(NS(=O)(=O)c2ccc(NC(=O)Cn3c(=O)oc4ccccc43)cc2)n1 | inactive
46 | CCCC(=O)Nc1cccc(NC(=O)CN2CCN(c3ccccc3OC)CC2)c1 | inactive
47 | COc1cc(OC)c2c(c1)OC(c1ccc(OC)c(OC)c1)C(O)C2=O (stereo not given) | inactive
48 | COc1ccc(CN2C(=O)[C@@H]3C(c4ccc(F)cc4)=NO[C@@H]3C2=O)cc1 | inactive
49 | COc1cc(C2Nc3cccc4cccc(c34)N2)cc(OC)c1O | 73.4% (active)
50 | CCN(CC(=O)Nc1ccc2c(c1)CCC2)Cc1nc2ccccc2c(=O)[nH]1 | inactive
51 | C1=CC2CC1CC2CN1CCN(c2ccccc2)CC1 (stereo not given) | inactive
52 | COc1ccc(OC)c(C2C(C(=O)Nc3cccnc3)=C(C)NC3=C2C(=O)CCC3)c1 (stereo not given) | inactive
53 | Cc1cc(C)nc(SC2=CS(=O)(=O)c3ccccc32)n1 | 91% (active)
54 | COc1ccc(C2CC(c3ccc(Cl)cc3Cl)n3nc(N)nc3N2)cc1 (stereo not given) | inactive

Row | SMILES | inhibition
55 | COc1cccc(NC(=O)N2CCC(N3CCCCC3)CC2)c1 | inactive
56 | COC(=O)C1=C(C)N(c2ccc(C(=O)OC)cc2)C(=O)C1 | inactive
57 | CCOc1cc(-c2nc3ccccn3c2NCC2CCCO2)ccc1O (stereo not given) | inactive
58 | CCCCc1oc2ccccc2c1C(=O)c1cc(I)c(OCCN(CC)CC)c(I)c1 | 85.9% (active)
59 | COCC(C)NC(=O)CCS(=O)(=O)c1nc(-c2ccc(OC)cc2)cc(C(F)(F)F)n1 (stereo not given) | 91.4% (active)
60 | CCOC(=O)c1[nH]c(C)c(C(=O)Nc2ccc(C)c(Cl)c2)c1C | inactive
61 | Cc1cc(-n2c(C)cc(C(=O)CSc3nnnn3-c3ccc(Cl)cc3)c2C)no1 | inactive
62 | O=C(CN(Cc1ccc(F)cc1)C(=O)Cn1nnc2ccccc21)NCC1CCCO1 (stereo not given) | inactive
63 | O=C(c1ccco1)N1CCN(c2c(-c3ccccc3)c3cc(Cl)ccc3[nH]c2=O)CC1 | 86.3% (active)
64 | COC(=O)C1=C(C)NC(=O)C1(NC(=O)c1cccnc1)C(F)(F)F (stereo not given) | inactive
65 | CS(=O)(=O)c1ncc(Cl)c(C(=O)Nc2ccc(N3CCOCC3)cc2)n1 | 97.8% (active)
66 | COc1ccc(C(=O)Cn2nnc(-c3cccs3)n2)cc1 | inactive
67 | Cc1ccccc1-c1nc(CN2CCC(C(=O)NCc3cccnc3)CC2)c(C)o1 | inactive
68 | COC(=O)c1ccc(CSc2nc3c(cnn3-c3ccc(F)cc3)c(=O)[nH]2)o1 | inactive
69 | O=C(CCSc1nccn1Cc1ccccc1)N1CCOCC1 | inactive
70 | CCNC(=O)C1CC(=O)N(Cc2ccc3c(c2)OCO3)C(=Nc2ccc(OCC)cc2)S1 (stereo not given) | inactive
71 | CSc1ncc(Cl)c(C(=O)Nc2ccc(S(=O)(=O)N3CCOCC3)cc2)n1 | inactive
72 | CCCn1c(NC(=O)C2COc3ccccc3O2)nc2ccccc21 (stereo not given) | inactive
73 | C/C(NC1CCCC1)=C(/C#N)C(N)=O | inactive
74 | Clc1ccc(Cl)c(-c2nn3c(Cn4cnc5ccccc54)nnc3s2)c1 | inactive
75 | Cc1ccc2nc(C3CCN(CC(=O)N4CCCCCC4)CC3)[nH]c2c1 | inactive
76 | CSc1ccc(Cn2nnc(C(=O)NCc3ccccc3)c2N)cc1 | inactive
77 | CCC1CCCCN1S(=O)(=O)c1ccc(C(=O)Nc2nnc(-c3cccs3)o2)cc1 (stereo not given) | inactive
78 | CCN(CC)CCOC(=O)c1c(C)oc2ccc(O)cc12 | inactive
79 | O=C(O)/C=C/c1ccc(O)c(O)c1 | inactive
80 | CCOc1cc(C2Nc3ccccc3C(=O)N2c2ccccc2OC)ccc1O (stereo not given) | inactive
81 | CCOC(=O)C(NC(=O)CC)(Nc1ccc(S(=O)(=O)Nc2onc(C)c2C)cc1)C(F)(F)F (stereo not given) | inactive

Row | SMILES | inhibition
82 | Cc1ccc(-c2cc(C(F)F)nc(N3CCC(C)CC3)n2)cc1 | inactive
83 | CCOC(=O)c1nn(-c2sc(C(=O)OC)c(C)c2C(=O)OC)cc1O | inactive
84 | CC(=O)N1CCN(c2ccc(N=Cc3c(O)n(Cc4ccccc4)c(=O)[nH]c3=O)cc2)CC1 | inactive
85 | O=c1[nH]c2sc3c(c2c2nncn12)CCCC3 | inactive
86 | O=C(COc1ccccc1Cl)NCc1ccco1 | inactive
87 | O=C1c2ccccc2C(Nc2ccc(F)c(Cl)c2)N1Cc1ccco1 (stereo not given) | inactive
88 | C#CCNc1c(C)c(C)nc2ncnn12 | inactive
89 | Cc1cnc(C(=O)Nc2ccc(N3CCOCC3)cc2)cn1 | inactive
90 | CCCCNC(=O)OC(C)CNC(=O)Oc1cccc(C)c1 (stereo not given) | inactive
91 | CCOC(=O)c1sc(NS(=O)(=O)c2ccc(NC(C)=O)cc2)nc1C | inactive
92 | CCCC1Cc2c(sc3ncnc(N)c23)CO1 (stereo not given) | inactive
93 | Cc1nc(-c2ccccc2)sc1C(N)=O | inactive
94 | O=C(NC1CC1)c1cccc(Nc2ccc(-c3ccc4c(c3)OCCO4)nn2)c1 | inactive
95 | O=S1(=O)C=C(Sc2nnc(-c3ccccc3)o2)c2ccccc21 | inactive
96 | CN(C)/C=C(\C#N)c1nc2ccccc2[nH]1 | inactive
97 | CCOC(=O)c1cnc(-n2nc(C)cc2C)nc1N1CC(C)OC(C)C1 (stereo not given) | inactive
98 | O=C(c1ccccc1)c1ccc(N2CCOCC2)c(NC(=O)c2ccco2)c1 | inactive
99 | Cc1cc(C)n2nc[n+](C)c2n1 | inactive
100 | S=C(NCC1CCCO1)n1nnc2ccccc21 (stereo not given) | 104% (active)
101 | CC(C)n1c(=NC(=O)c2ccco2)c(C#N)cc2c(=O)n3ccccc3cc21 | 78.8% (active)
102 | CC(=O)Nc1nc(C)c(-c2csc(Nc3ccc(O)cc3)n2)s1 | inactive
103 | COc1ccc(N(CC(=O)Nc2cc(C)ccc2C)S(=O)(=O)c2c(C)nn(C)c2C)cc1 | inactive
104 | COC(=O)c1[nH]c2cc(OC)ccc2c1NC(=O)CCN1CCCCC1 | inactive
105 | CCOC(=O)c1cccc(NC2c3ccccc3C(=O)N2Cc2ccco2)c1 (stereo not given) | inactive
